Results: the supplement of paper PMC12067926

tested on: Prolinoborus 1 (Prolinoborus fasciculus); assay: relative growth (AUC of 72 h growth curve relative to DMSO control, dAUC) (ratio); higher = more growth (less inhibition), active = hit call of the paper; conditions: 20 µM;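 active = growth AUC significantly below the DMSO wells by Dunnett test; inactive = the rest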
Procedure, shortened: (§1)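 Whole sediment communities and bacterial isolates from Icelandic stream sediments and Silwood Park soil were brought to carrying capacity in Luria–Bertani medium. They were then diluted 1:100 into 96-well plates with each chemical at 20 µM in 1% DMSO, and A600 was recorded every hour for 72 h. The area under each growth curve, integrated by spline, was averaged across three biological replicates. This figure, divided by the mean of the DMSO controls, gives relative growth (dAUC).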

| Structure (SMILES) | relative growth |
| --- | --- |
| Nc1c([N+](=O)[O-])ccc(Oc2ccccc2)c1Cl | 0.962 (inactive) |
| C/C(=N\C#N)N(C)Cc1ccc(Cl)nc1 | 0.963 (inactive) |
| CCC(C)(C)C(=O)OC1=C(c2ccc(Cl)cc2Cl)C(=O)OC12CCCCC2 | 0.952 (inactive) |
| CC1(C)CON(Cc2ccccc2Cl)C1=O | 0.954 (inactive) |
| CC[C@H](C)[C@H]1O[C@]2(C=C[C@@H]1C)C[C@@H]1C[C@@H](C/C=C(\C)[C@@H](O[C@H]3C[C@H](OC)[C@@H](O[C@H]4C[C@H](OC)[C@@H](O)[C@H](C)O4)[C@H](C)O3)[C@@H](C)/C=C/C=C3\CO[C@@H]4[C@H](O)C(C)=C[C@@H](C(=O)O1)[C@]34O)O2.CO[C@H]1C[C@H](O[C@H]2[C@H](C)O[C@@H](O[C@@H]3/C(C)=C/C[C@@H]4C[C@@H](C[C@]5(C=C[C@H](C)[C@@H](C(C)C)O5)O4)OC(=O)[C@@H]4C=C(C)[C@@H](O)[C@H]5OC/C(=C\C=C\[C@@H]3C)[C@]54O)C[C@@H]2OC)O[C@@H](C)[C@@H]1O | 0.894 (inactive) |
| CCC(CC)Nc1c([N+](=O)[O-])cc(C)c(C)c1[N+](=O)[O-] | 0.939 (inactive) |
| Cc1c(COC(=O)[C@@H]2[C@H](/C=C(\Cl)C(F)(F)F)C2(C)C)cccc1-c1ccccc1 (racemic) | 0.977 (inactive) |
| CS(=O)(=O)c1ccc(C(=O)C2C(=O)CCCC2=O)c([N+](=O)[O-])c1 | 0.983 (inactive) |
| N#Cc1cc(Br)c(O)c(Br)c1 | 0.996 (inactive) |
| CNC(=O)CSP(=S)(OC)OC | 0.985 (inactive) |
| COP(=S)(OC)SCN1C(=O)c2ccccc2C1=O | 1.08 (inactive) |
| OC(Cn1cncn1)(c1ccc(F)cc1)c1ccccc1F (centres undefined) | 0.985 (inactive) |
| CN1COCN(Cc2cnc(Cl)s2)/C1=N\[N+](=O)[O-] | 0.974 (inactive) |
| N#CC(CCc1ccc(Cl)cc1)(Cn1cncn1)c1ccccc1 (centres undefined) | 0.902 (inactive) |
| CCSC(C)CC1CC(=O)C(/C(CC)=N/OC/C=C/Cl)=C(O)C1 (mixture of isomers) | 0.983 (inactive) |
| CCCCc1c(C)nc(NCC)nc1OS(=O)(=O)N(C)C | 1.04 (inactive) |
| CCCN(CCC)C(=O)SCc1ccccc1 | 1.01 (inactive) |
| O=C(O)COc1ccc(Cl)cc1Cl | 1.01 (inactive) |
| O=C1C2(Cl)C3(Cl)C4(Cl)C(Cl)(Cl)C5(Cl)C3(Cl)C1(Cl)C5(Cl)C24Cl (centres undefined) | 0.943 (inactive) |

| Structure (SMILES) | relative growth |
| --- | --- |
| Nc1c(Cl)c(F)nc(OCC(=O)O)c1Cl | 1 (inactive) |
| Cc1cccc2sc3nncn3c12 | 1.01 (inactive) |
| O=C(O)CNCP(=O)(O)O | 0.991 (inactive) |
| CCNC(=O)NC(=O)/C(C#N)=N/OC | 0.954 (inactive) |
| Cc1cc(C2CC2)nc(Nc2ccccc2)n1 | 1.03 (inactive) |
| COP(=O)(NC(C)=O)SC (centres undefined) | 1.03 (inactive) |
| Cc1nnc(-c2ccccc2)c(=O)n1N | 0.97 (inactive) |
| Clc1ccc(C(c2ccc(Cl)cc2)C(Cl)(Cl)Cl)cc1 | 1.08 (inactive) |
| O=C(Nc1ccc(F)cc1F)c1cccnc1Oc1cccc(C(F)(F)F)c1 | 1.03 (inactive) |
| N#Cc1sc2c(=O)c3ccccc3c(=O)c=2sc1C#N | 1.03 (inactive) |
| CC[C@H](C)C1O[C@]2(C=C[C@@H]1C)C[C@@H]1C[C@@H](C/C=C(\C)[C@@H](O[C@H]3C[C@H](OC)[C@@H](O[C@H]4C[C@H](OC)[C@H](NC)[C@H](C)O4)[C@H](C)O3)[C@@H](C)/C=C/C=C3\CO[C@@H]4[C@H](O)C(C)=C[C@@H](C(=O)O1)[C@]34O)O2 (some centres undefined) | 0.605 (active) |
| CNC(=O)Oc1cccc2ccccc12 | 1 (inactive) |
| COP(N)(=O)SC (centres undefined) | 0.972 (inactive) |
| COC(=O)NC(=S)Nc1ccccc1NC(=S)NC(=O)OC | 0.975 (inactive) |
| COP(=O)(OC)OC=C(Cl)Cl | 0.895 (inactive) |
| CC(C)N(C(=O)COc1nnc(C(F)(F)F)s1)c1ccc(F)cc1 | 0.963 (inactive) |
| CCc1cc(C)cc(CC)c1-c1c(OC(=O)C(C)(C)C)n2n(c1=O)CCOCC2 | 0.926 (inactive) |
| CNC(=O)ON=C(C)SC | 0.938 (inactive) |

tested on: Pseudomonas 1 (Pseudomonas baetica); assay: as above; conditions: 20 µM
Procedure, shortened: as §1

| Structure (SMILES) | relative growth |
| --- | --- |
| Nc1c([N+](=O)[O-])ccc(Oc2ccccc2)c1Cl | 1.15 (inactive) |
| C/C(=N\C#N)N(C)Cc1ccc(Cl)nc1 | 0.967 (inactive) |
| CCC(C)(C)C(=O)OC1=C(c2ccc(Cl)cc2Cl)C(=O)OC12CCCCC2 | 1.07 (inactive) |
| CC1(C)CON(Cc2ccccc2Cl)C1=O | 1.01 (inactive) |
| CC[C@H](C)[C@H]1O[C@]2(C=C[C@@H]1C)C[C@@H]1C[C@@H](C/C=C(\C)[C@@H](O[C@H]3C[C@H](OC)[C@@H](O[C@H]4C[C@H](OC)[C@@H](O)[C@H](C)O4)[C@H](C)O3)[C@@H](C)/C=C/C=C3\CO[C@@H]4[C@H](O)C(C)=C[C@@H](C(=O)O1)[C@]34O)O2.CO[C@H]1C[C@H](O[C@H]2[C@H](C)O[C@@H](O[C@@H]3/C(C)=C/C[C@@H]4C[C@@H](C[C@]5(C=C[C@H](C)[C@@H](C(C)C)O5)O4)OC(=O)[C@@H]4C=C(C)[C@@H](O)[C@H]5OC/C(=C\C=C\[C@@H]3C)[C@]54O)C[C@@H]2OC)O[C@@H](C)[C@@H]1O | 1.05 (inactive) |
| CCC(CC)Nc1c([N+](=O)[O-])cc(C)c(C)c1[N+](=O)[O-] | 1.13 (inactive) |
| Cc1c(COC(=O)[C@@H]2[C@H](/C=C(\Cl)C(F)(F)F)C2(C)C)cccc1-c1ccccc1 (racemic) | 0.975 (inactive) |
| CS(=O)(=O)c1ccc(C(=O)C2C(=O)CCCC2=O)c([N+](=O)[O-])c1 | 1.06 (inactive) |
| N#Cc1cc(Br)c(O)c(Br)c1 | 1.06 (inactive) |
| CNC(=O)CSP(=S)(OC)OC | 0.984 (inactive) |
| COP(=S)(OC)SCN1C(=O)c2ccccc2C1=O | 0.986 (inactive) |
| OC(Cn1cncn1)(c1ccc(F)cc1)c1ccccc1F (centres undefined) | 0.993 (inactive) |
| CN1COCN(Cc2cnc(Cl)s2)/C1=N\[N+](=O)[O-] | 0.927 (inactive) |
| N#CC(CCc1ccc(Cl)cc1)(Cn1cncn1)c1ccccc1 (centres undefined) | 0.999 (inactive) |
| CCSC(C)CC1CC(=O)C(/C(CC)=N/OC/C=C/Cl)=C(O)C1 (mixture of isomers) | 1.07 (inactive) |
| CCCCc1c(C)nc(NCC)nc1OS(=O)(=O)N(C)C | 1.06 (inactive) |
| CCCN(CCC)C(=O)SCc1ccccc1 | 1.03 (inactive) |
| O=C(O)COc1ccc(Cl)cc1Cl | 0.923 (inactive) |
| O=C1C2(Cl)C3(Cl)C4(Cl)C(Cl)(Cl)C5(Cl)C3(Cl)C1(Cl)C5(Cl)C24Cl (centres undefined) | 1.01 (inactive) |

| Structure (SMILES) | relative growth |
| --- | --- |
| Nc1c(Cl)c(F)nc(OCC(=O)O)c1Cl | 0.977 (inactive) |
| Cc1cccc2sc3nncn3c12 | 1.18 (inactive) |
| O=C(O)CNCP(=O)(O)O | 0.996 (inactive) |
| CCNC(=O)NC(=O)/C(C#N)=N/OC | 0.924 (inactive) |
| Cc1cc(C2CC2)nc(Nc2ccccc2)n1 | 1.11 (inactive) |
| COP(=O)(NC(C)=O)SC (centres undefined) | 1.07 (inactive) |
| Cc1nnc(-c2ccccc2)c(=O)n1N | 1.08 (inactive) |
| Clc1ccc(C(c2ccc(Cl)cc2)C(Cl)(Cl)Cl)cc1 | 1.07 (inactive) |
| O=C(Nc1ccc(F)cc1F)c1cccnc1Oc1cccc(C(F)(F)F)c1 | 1.09 (inactive) |
| N#Cc1sc2c(=O)c3ccccc3c(=O)c=2sc1C#N | 0.913 (inactive) |
| CC[C@H](C)C1O[C@]2(C=C[C@@H]1C)C[C@@H]1C[C@@H](C/C=C(\C)[C@@H](O[C@H]3C[C@H](OC)[C@@H](O[C@H]4C[C@H](OC)[C@H](NC)[C@H](C)O4)[C@H](C)O3)[C@@H](C)/C=C/C=C3\CO[C@@H]4[C@H](O)C(C)=C[C@@H](C(=O)O1)[C@]34O)O2 (some centres undefined) | 0.957 (inactive) |
| CNC(=O)Oc1cccc2ccccc12 | 0.973 (inactive) |
| COP(N)(=O)SC (centres undefined) | 1.04 (inactive) |
| COC(=O)NC(=S)Nc1ccccc1NC(=S)NC(=O)OC | 1.04 (inactive) |
| COP(=O)(OC)OC=C(Cl)Cl | 1.08 (inactive) |
| CC(C)N(C(=O)COc1nnc(C(F)(F)F)s1)c1ccc(F)cc1 | 1.07 (inactive) |
| CCc1cc(C)cc(CC)c1-c1c(OC(=O)C(C)(C)C)n2n(c1=O)CCOCC2 | 1.1 (inactive) |
| CNC(=O)ON=C(C)SC | 0.876 (inactive) |
